# High-throughput results from PubChem.
# Shown are actives, neighbours in structure and some others; about 21% of the full set was active somewhere.
# MRP resist rev: MRP-mediated drug resistance reversal | H69AR cells + 2 uM doxorubicin, CellTiter-Glo, 72 h | differential viability (reversal), % at 10 µM | 85,000 compounds, 0.04% hits;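 active means viability drop by adding the cancer drug above about 55%, with treated viability meeting a 40% cutoff, limit read from the data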;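 further: viability without doxorubicin minus viability with 2 µM doxorubicin for each compound; larger differential means the compound sensitizes cells more to doxorubicin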
# CYP2C9 inhib: blocks human cytochrome P450 2C9. CYP2C9 Supersomes, luciferin-H conversion, luminescence. inhibition, % at 5 µM. P11712. 96,000 compounds, 20% hits;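 active means blocking of liver enzyme CYP2C9 beyond about 50% at 5 µM, limit read from the data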
# CYP2C19 act: activators of human cytochrome P450 2C19 | recombinant CYP2C19, luciferin-H EGE luminescence; stronger effect = higher value; 0 = fully inhibited enzyme, 1 = untreated enzyme | activation factor at 5 µM | 96,000 tested, under 10 active | AID 1025;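 active means activation factor of at least 2 at 5 µM in the primary screen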;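 further: 0 = wells with 2.5 mM tranylcypromine and 1 = vehicle-only wells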
# Target sequence (P33261 whole entry, looked up): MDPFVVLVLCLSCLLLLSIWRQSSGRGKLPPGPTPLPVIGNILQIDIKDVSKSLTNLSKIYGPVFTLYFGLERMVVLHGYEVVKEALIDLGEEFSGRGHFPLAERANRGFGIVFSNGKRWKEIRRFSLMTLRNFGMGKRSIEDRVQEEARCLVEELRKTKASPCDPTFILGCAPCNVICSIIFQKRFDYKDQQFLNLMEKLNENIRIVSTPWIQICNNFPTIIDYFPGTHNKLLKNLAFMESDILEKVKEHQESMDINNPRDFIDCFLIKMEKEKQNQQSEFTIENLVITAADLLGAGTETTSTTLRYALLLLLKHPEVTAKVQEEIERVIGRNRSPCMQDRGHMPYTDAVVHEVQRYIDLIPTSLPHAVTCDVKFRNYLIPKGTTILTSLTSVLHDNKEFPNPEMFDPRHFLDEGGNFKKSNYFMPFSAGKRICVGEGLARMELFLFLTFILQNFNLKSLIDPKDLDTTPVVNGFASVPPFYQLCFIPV
# MRP-1 activ: activates MRP-1. H69AR cells + doxorubicin, viability rescue, CellTiter-Glo. viability increase, % at 10 µM. 140,000 compounds, 0.61% hits. AID 799;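 active means viability gain under doxorubicin at or above a set limit, the compound median plus 3 SD, cut at about 4.7% in these data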;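 further: MRP-1 overexpressing cells given doxorubicin 25 µM after compound pretreatment; 18-22 h compound pretreatment then 72 h with doxorubicin before readout; 0% = doxorubicin-only wells and 100% = vehicle-treated cells without doxorubicin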
# CYP2C19 inh: human CYP2C19 inhibition; AID 778; 96,000 compounds, 21% hits; inhibition, % at 5 µM; CYP2C19 Supersomes, luciferin-H EGE luminescence, 30 min; P33261;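 active means CYP2C19 inhibition above a set limit at 5 µM in the primary screen, cut at about 50% in these data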;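 further: plate controls were negative control wells for no effect and 2.5 mM tranylcypromine positive control for full effect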
# CYP2C9 activ: activators of human CYP2C9 | 96,000 compounds, 1.4% hits | AID 1024 | recombinant CYP2C9, luciferin-H conversion, luminescence; stronger effect = higher value; factor 1 = untreated enzyme, 0 = blocked | activation factor at 5 µM | P11712;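 active means activation factor of 2 or more for CYP2C9 at a 5 µM dose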;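 further: 0 = sulfaphenazole-blocked wells and 1 = vehicle-only wells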
# An asterisk follows results filed as active; . = no result shown.
SMILES,MRP resist rev,CYP2C9 inhib,CYP2C19 act,MRP-1 activ,CYP2C19 inh,CYP2C9 activ
O=C(NCCCn1ccnc1)c1cnn2c1NC(c1ccccc1)CC2C(F)(F)F (stereo not given),27.3,97.4*,0.2,-1.8,84.9*,0
Cc1ccc(C2CC(C(F)F)n3ncc(C(=O)Nc4cnn(Cc5ccccc5C)c4)c3N2)cc1 (stereo not given),9.9,61.5*,0.9,-5.8,7.9,0.4
O=C(COc1ccc(S(=O)(=O)NC2CCCCC2)cc1)NC1CCCCC1,9.6,.,.,-3.2,.,.
COc1ccc(O)c(-c2cc(-c3cccs3)[nH]n2)c1,-9.1,73.7*,0.6,-4.9,36.8,0.3
COC(=O)C1CCN(C(=O)c2cc3ccccc3oc2=O)CC1,4.0,-119.2,0.4,0.4,56.4*,2.2*
O=C(c1ccccc1)c1nn(-c2ccc(Cl)cc2)c(=O)cc1C(F)(F)F,.,53.0*,0.3,-5.3,74.9*,0.5
CCOC(=O)c1c(C)nc2sc3c(=O)n(-c4ccc(OC)cc4)nnc3c2c1-c1ccc(OC)cc1,.,26.4,0.7,-2.1,30.8,0.7
COc1ccc2nc(SCC(=O)NC(C)(C)C)[nH]c2c1,24.4,66.0*,0.2,-0.8,84.6*,0.3
CC1(C)Cc2c(c(N3CCOCC3)nc3sc(C#N)c(N)c23)CS1,-11.4,-2.1,1.1,-0.8,-12.7,1
COC(=O)c1sccc1NC(=O)CN(C)NS(=O)(=O)c1ccc(F)cc1,.,91.3*,0.8,-4.1,16.7,0.1
CCOc1cc(S(=O)(=O)NCCc2ccc(OC)c(OC)c2)c(OCC)cc1-n1cnnn1,3.2,75.8*,0.9,-1.5,13.2,0.2
Cc1cc2n(c1)CCn1c(C)ccc1-2,11.4,69.6*,1.1,-2.7,-5.1,0.3
COc1ccccc1NC(=O)c1nnn(Cc2ccccc2)c1NC(=O)C(F)(F)F,8.5,71.0*,0.6,1.0,44.7,0.3
Cc1cccc(NS(=O)(=O)c2cc(C(=O)N3CCCC3)ccc2Cl)c1,.,.,.,-1.7,.,.
COc1cc(OC)cc(C(=O)Nc2nc3ccccc3[nH]2)c1,-10.8,14.8,0.9,-4.0,13.9,0.9
COc1ccc2[nH]c(C)c(CCN3C(=O)C4C5C=CC(C5)C4C3=O)c2c1 (stereo not given),-1.4,37.2,0.1,-2.6,93.7*,0.6
CCN(C1CCCCC1)S(=O)(=O)c1ccc(S(=O)(=O)NCCc2ccncc2)cc1,-1.9,99.5*,0,0.5,95.8*,0
CN1C2C=C(N(CCc3c[nH]c4ccccc34)C(=O)c3ccc(Cl)cc3)CC1CC2 (stereo not given),.,1.1,0.9,-2.6,6.7,1
CC1(C)NC(C)(C)C(O)(C(N)=O)C1=O (stereo not given),-23.1,-22.0,1,-0.4,-3.5,1.2
Cc1sc2nc(CN3CCOCC3)nc(Oc3ccc(NC(=O)c4ccco4)cc3)c2c1C,12.4,.,.,-2.6,.,.
CS(=O)(=O)N(CC(N)=O)c1ccc(F)c(Cl)c1,-8.5,5.8,0.8,-0.3,16.1,0.9
CCOC(=O)CSC1=C(C#N)C(c2ccccc2Cl)C(C(=O)OC)C(=O)N1 (stereo not given),0.7,64.6*,0.4,-1.1,59.3*,0.4
O=C(COC(=O)c1cccnc1SCC(=O)NCc1ccccc1)NCc1ccccc1,-9.3,38.9,0.3,-0.4,68.2*,0.6
Cc1ccc2occ(CN3CCN(c4ccccc4)CC3)c(=O)c2c1,.,21.3,0.2,-0.3,81.8*,0.8
COCCNc1nnc(SCC(=O)c2c[nH]c3ccccc23)s1,.,.,.,-3.0,.,.
SMILES,MRP resist rev,CYP2C9 inhib,CYP2C19 act,MRP-1 activ,CYP2C19 inh,CYP2C9 activ
Cc1ccccc1NC(=O)c1cccc(S(=O)(=O)Oc2ccc([N+](=O)[O-])cc2)c1,.,39.0,0.2,-1.7,79.8*,0.6
COc1ccc(/C=N/NC(=O)CCc2c(C)n[nH]c2C)cc1O,-2.6,64.5*,0.9,0.4,9.9,0.4
Cc1cc(C(=O)CSc2nnc(-c3ccc(Cl)cc3)n2CC2CCCO2)c(C)n1C (stereo not given),.,-75.9,0.9,-3.9,14.5,1.8
O=C(COc1ccccc1)Nc1ccc(S(=O)(=O)N2CCCCCC2)cc1,11.6,15.1,0.9,0.7,14.9,0.8
O=C(Cn1nnc2ccccc21)NC1CCCCC1,10.9,-0.8,0.5,-0.3,54.7*,1
Nc1cccc(CCc2nc3cc4ccccc4cc3[nH]2)c1,.,.,.,-2.5,.,.
CC(NC(=O)CSc1nnc(COc2ccccc2)o1)c1ccccc1 (stereo not given),-5.8,46.4,0.2,1.9,81.9*,0.5
CCSc1nnc(NC(=O)c2nn(C(C)C)c(=O)c3ccccc23)s1,-17.8,16.3,0.9,-4.3,6.6,0.8
COc1ccccc1CC(=O)Nc1ccc(-c2noc(COc3ccc(Br)cc3)n2)cc1,-7.2,3.1,1,-1.4,0.9,1
O=C(CSc1nc2ccccc2o1)NC(=O)NCc1ccccc1,-14.4,29.5,0.7,-0.1,28.1,0.7
CCOC(=O)c1sc(-c2ccc(F)cc2)cc1N,.,83.0*,0.1,2.3,90.1*,0.2
C=CCSc1nc(N)c(C(=O)Nc2ccccc2OC)cc1C(=O)Nc1ccccc1,-3.8,60.9*,1.1,-2.3,-12.5,0.4
COCCn1c(-c2cccc([N+](=O)[O-])c2)nc2c1c(=O)[nH]c(=O)n2Cc1ccccc1,.,.,.,-0.5,.,.
O=S(=O)(NCCCc1ccccc1)c1ccccc1,.,69.6*,0,-3.0,97.8*,0.3
O=C(C1CCCN(S(=O)(=O)c2cccnc2)C1)N1CCn2c1nc1ccccc12 (stereo not given),7.3,5.8,1,-1.2,-3.7,0.9
CC(C)N1CC=C2C(C#N)=C(N)C(C#N)(C#N)[C@H](c3ccoc3)[C@H]2C1,.,5.9,0.8,-1.1,23.5,0.9
O=C(CSc1nnc2ccccn12)NC(=O)NC1CCCC1,.,3.8,1,-0.3,0.1,1
Nc1nc(N)nc(-c2ccc(Oc3ccccc3)cc2)n1,-46.1,51.3*,0.7,-3.6,33.5,0.5
CC(C)n1cnc2cc(NCc3nc4ccccc4n3C)ccc21,.,.,.,-2.7,.,.
CCNC(=O)NC(=O)CSc1nc2ccccc2n1CC(C)C,-0.3,8.0,0.7,-2.2,28.4,0.9
O=C(Nc1ccc(S(=O)(=O)NCc2cccnc2)cc1)c1ccco1,4.2,0.3,1.1,-3.7,-9.5,1
CC(=O)Oc1ccc(-c2nc(-c3cccnc3)no2)cc1,6.2,86.2*,0.1,-1.4,94.6*,0.1
COc1ccc(C(C)=O)cc1COC(=O)c1ccc(S(=O)(=O)N2CCOCC2)cc1,10.4,93.9*,0.5,-0.7,51.4*,0.1
CCOC(=O)c1c(N2C(=O)Nc3cc(Cl)c(Cl)cc3N2O)sc2c1CCCCC2,.,69.6*,0.8,-0.3,17.4,0.3
CC(=O)NCCOc1nc(N(C)C)nc(N(C)C)n1,-2.5,2.0,1,-0.5,4.0,1
C=CC[C@H]1CC(Cc2ccccc2)=C[C@H](CC=C)N1,.,.,.,-2.2,.,.
